# How the values were obtained:
# Details in all cases: concentration: 1 μM, replicates: in singlicate; n = 1
# PRKCD = system: PRKCD
# PRKCE = system: PRKCE
# PRKCH = system: PRKCH
# PRKCI = system: PRKCI
# PRKCQ = system: PRKCQ
# PRKD1 = system: PRKD1
# PRKD2 = system: PRKD2
# PRKD3 = system: PRKD3
# PRKG1 = system: PRKG1
# PRKG2 = system: PRKG2
# PRKR = system: T1, PRKR
# T1 construct: gene EIF2AK2
# PRKX = system: PRKX
# PRP4 = system: PRP4
# PYK2 = system: T2, PYK2
# T2 construct: gene PTK2B
# QSK = system: QSK
# RAF1 = system: RAF1
# RET = system: RET
# RIOK1 = system: RIOK1
# RIOK2 = system: RIOK2
# RIOK3 = system: RIOK3
# 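Further: KINOMEscan kinase panel screen.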
SMILES,%Inh (PRKCD) [%],%Inh (PRKCE) [%],%Inh (PRKCH) [%],%Inh (PRKCI) [%],%Inh (PRKCQ) [%],%Inh (PRKD1) [%],%Inh (PRKD2) [%],%Inh (PRKD3) [%],%Inh (PRKG1) [%],%Inh (PRKG2) [%],%Inh (PRKR) [%],%Inh (PRKX) [%],%Inh (PRP4) [%],%Inh (PYK2) [%],%Inh (QSK) [%],%Inh (RAF1) [%],%Inh (RET) [%],%Inh (RIOK1) [%],%Inh (RIOK2) [%],%Inh (RIOK3) [%]
O=C(Nc1n[nH]c2nc(-c3ccco3)c(Br)cc12)c1ccc(CN2CCCC2)cc1.O=C(O)[C@H](O)[C@@H](O)C(=O)O [SB-742352],0,2,17,0,0,0,30,0,0,0,0,0,0,42,0,17,28,0,0,0
Cc1ccc(O)cc1Nc1cc(C(F)(F)F)nc2ccc(-c3ccncc3)cc12 [GW630823],0,0,0,0,0,3,0,29,7,0,0,8,0,17,0,0,9,14,0,13
Cl.Cn1ccc(-c2cccc(Nc3ccnc4cc(-c5nccs5)ccc34)c2)n1 [GW525701],0,10,14,0,0,0,0,14,22,0,5,0,61,45,4,18,5,14,22,0
Cn1cc(-c2ccc3c(c2)CCN3C(=O)Cc2cccc(C(F)(F)F)c2)c2c(N)ncnc21 [GSK2606414],1,0,23,15,0,0,0,42,19,0,0,16,9,0,0,14,78,28,18,0
COc1ccc(NC(=O)c2ccc(-c3cc(-c4nnc(C)o4)ccc3C)cc2)cc1 [GW595885],0,4,8,0,9,2,0,0,4,0,0,5,18,0,21,6,28,12,0,0
CNc1nccc(-c2c(-c3ccc(F)cc3)ncn2C2CCN(C)CC2)n1 [SB-222903],10,2,0,0,0,0,19,0,14,0,11,0,0,0,0,0,0,0,0,3
O=c1cc(N2CCOCC2)nc2n(Cc3cccc(Cl)c3)ccn12 [GSK2296823],0,8,0,22,0,0,0,15,0,0,0,33,4,4,0,6,87,17,10,0
Cc1cccc(-c2nc(Nc3ccc4[nH]nnc4c3)c3ccccc3n2)n1 [GW867587],0,7,0,0,0,94.2,98.1,66,0,0,0,0,0,0,0,0,0,0,0,0
Fc1ccc(Nc2nccc(-c3c(-c4ccc(Cl)cc4)nn4ncccc34)n2)cc1F [GW829058],0,18,0,22,0,0,0,9,3,17,0,0,0,1,20,18,9,0,10,7
Oc1ccc2ncnc(Nc3ccc(OCc4ccccc4)cc3)c2c1 [GI262866],0,0,6,27,15,0,0,30,0,0,0,11,26,0,10,18,12,18,4,10
O=C(c1ccc(-c2cc(-c3c[nH]nc3-c3ccccn3)ccn2)cc1)N1CCCC1 [GW792479],12,0,0,100,0,0,0,0,13,0,4,0,12,7,0,43,5,10,0,19
Clc1cc(Nc2ncnc3cc[nH]c23)ccc1OCc1ccccn1,13,8,0,9,34,0,3,0,10,22,0,13,19,9,0,17,17,24,42,0
CS(=O)(=O)CCNCc1nc(-c2ccc3ncnc(Nc4ccc(OCc5cccc(F)c5)c(Cl)c4)c3c2)cs1.Cl [GW583340],0,0,0,13,0,0,2,3,0,0,0,0,0,0,0,1,0,10,0,17
OCCOCCn1ccc2ncnc(Nc3ccc(Oc4cccc(Cl)c4)c(Cl)c3)c21,28,2,0,0,0,0,0,0,4,0,0,3,9,0,0,5,0,0,0,0
C[C@H]1CC[C@@H](C(=O)Nc2ccccc2)CN1c1cc(-c2ccc3c(N)n[nH]c3c2)nc(N)n1 [GSK2283293],0,0,24,24,4,0,4,0,0,4,0,8,2,20,10,6,0,42,8,31
Clc1ccc(-c2cc(-c3c[nH]nc3-c3ccccn3)ccn2)cc1 [GW681251],0,26,4,0,0,56,31,25,0,10,11,12,9,0,0,4,27,19,2,0
Clc1cccc(-c2nc(Nc3ccncc3)c3ccccc3n2)c1 [GW873004],24,16,50,17,0,47,45,44,16,7,0,12,50,4,0,46,0,40,0,46
Fc1ccc(-c2ncn(CCCNCc3ccccc3)c2-c2ccncc2)cc1,0,26,0,0,30,20,0,27,7,0,0,0,17,1,1,0,18,0,11,28
COc1cc2ncnc(Nc3ccc(OCc4ccccc4Br)c(Cl)c3)c2cc1OC.Cl [GI261590],0,8,0,33,100,4,0,0,0,0,0,0,0,32,0,21,14,29,0,10
COc1ccc(-c2oc3ncnc(N)c3c2-c2ccc(OC)cc2)cc1 [SB-589132],0,28,4,35,0,30,0,0,0,0,0,3,64,7,6,44,11,0,0,0
COc1ccc(Nc2nccc(N3CCC(NC(=O)Nc4ccc5c(c4)OCO5)C3)n2)cc1 (stereo not drawn) [GSK1379745],8,10,12,25,2,1,0,25,20,0,0,19,23,27,8,22,9,28,5,35

# Source: PMC5540273 (PLoS ONE, 2017)
